Results filed as inconclusive are left out. Unmarked numbers belong to inactive results. Calls of active or inactive are those of the source. Calls come from the whole dose curve; as a rule, active = well fitted inhibition curve with a large enough effect; inconclusive = small, poorly fitted or top-dose-only effect; inactive = no such curve, though single readings can be large or run the other way.
Target: Tumor susceptibility gene 101 protein (Homo sapiens) (UniProt Q99816)
Assay: qHTS Assay for Iinhibitors of HIV-1 Budding by Blocking the Interaction of PTAP/TSG101: Hit Validation in TR assay
Details: Tsg101 binding domain + Texas Red-labeled PTAP peptide, fluorescence polarization, 20 min; series mostly up to 57.5 µM; activity change, negative = inhibition: at the top concentration
Outline: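 Fluorescence polarization: Tsg101 binding domain (10 uM final) with Texas Red-labelled PTAP peptide (50 nM final) in HEPES pH 7.5, 0.15 M NaCl, Tween 20, EDTA, TCEP; 20 min binding at room temperature after compound addition.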
% is set by controls: 0 for no effect and ±100 for the full control effect; potency is the fitted concentration of half-maximal effect.

Chain of Tumor susceptibility gene 101 protein (Homo sapiens) (Q99816 whole entry, looked up): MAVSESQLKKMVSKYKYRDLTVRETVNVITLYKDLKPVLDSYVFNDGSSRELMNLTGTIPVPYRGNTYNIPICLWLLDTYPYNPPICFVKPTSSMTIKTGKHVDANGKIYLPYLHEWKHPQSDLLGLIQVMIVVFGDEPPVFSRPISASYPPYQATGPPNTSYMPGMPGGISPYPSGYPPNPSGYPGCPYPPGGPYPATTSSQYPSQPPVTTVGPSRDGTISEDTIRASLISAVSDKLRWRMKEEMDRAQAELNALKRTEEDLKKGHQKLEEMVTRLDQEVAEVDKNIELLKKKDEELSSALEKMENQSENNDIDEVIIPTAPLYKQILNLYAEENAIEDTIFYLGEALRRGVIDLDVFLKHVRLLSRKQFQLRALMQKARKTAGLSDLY

Row | SMILES | activity change, negative = inhibition [%] | Potency
1 | O=[N+]([O-])c1ccc(Sc2cccc[n+]2[O-])c2nonc12 | 4.85 | –
2 | O=C(OCCN1C(=O)c2cccc3c(N4CCOCC4)ccc(c23)C1=O)c1ccc(Cl)cc1 | -16.3 | –
3 | COc1ccc(-c2onc3ccc(Br)cc23)cc1 | 179 | –
4 | O=C1c2cccc3c([N+](=O)[O-])ccc(c23)C(=O)N1c1ccc(Cl)cn1 | -5.67 | –
5 | CCc1ccc(/C=C2/C(=O)N(C)C(=S)N2CC(=O)OC)s1 | -11.4 | –
6 | COc1ccc(-n2nc(C(=O)Nc3ccc(OC)c(OC)c3)c3c4ccccc4n(C)c3c2=O)cc1 | -9.28 | –
7 | CSc1ccc(C2C(C(=O)c3ccco3)=C(O)C(=O)N2c2nnc(SC)s2)cc1 (centres undefined) | 16.3 | –
8 | CCCn1c(=N)c(S(=O)(=O)c2ccccc2)cc2c(=O)n3cccc(C)c3nc21 | 1.27 | –
9 | Cc1cc(C=C2C(=O)c3ccccc3C2=O)c(C)n1-c1ccc(Cl)cc1 | -8.23 | –
10 | N#Cc1c(C#N)c(O)c2ccccc2c1O | -3.51 | –
11 | O=C(Nc1ccccc1F)C(=Cc1sc(N2CCOCC2)nc1-c1ccccc1)C(=O)Nc1ccccc1F | 0.0258 | –
12 | COc1cccc(NC(=O)/C(C#N)=C/c2ccc(-c3ccc(C)cc3)o2)c1 | 21.1 | –
13 | CC(C)(C)C(=O)c1sc2nc(-c3cccs3)cc(C(F)(F)F)c2c1N | -10.8 | –
14 | Cc1ccc2nc(-c3ccco3)c(Nc3ccccc3)n2c1 | -12.8 | –
15 | CCOC(=O)/C(C#N)=C(C)/C=C1\Sc2ccccc2N1CC | 23.7 | –
16 | O=[N+]([O-])c1ccc(-c2ccc(/C=N/Nc3nc(N4CCCC4)nc(N4CCCC4)n3)o2)cc1 | -20.8 | –
17 | O=C(C1=NN(c2ccccc2)C2C(=O)N(c3ccccc3Cl)C(=O)C12)c1ccccc1 (centres undefined) | 19.6 | –
18 | Cc1cccc(NC(=S)NCCC(c2ccccc2)c2ccccc2)c1 | -2.24 | –
19 | COc1ccc(OC)c(-c2c3cc(O)c(=O)cc-3oc3cc(O)c(O)cc23)c1 | – | 32.6 µM (active)
20 | COc1ccc2c3c(cccc13)C(=O)CC2 | 2.95 | –

Row | SMILES | activity change, negative = inhibition [%] | Potency
21 | O=c1oc2c(CN3CCCCC3)c(O)ccc2cc1-c1nc2ccccc2[nH]1 | -9.27 | –
22 | COCCCNC(=O)c1ccc2c3c(onc13)-c1ccccc1C2=O | 0.569 | –
23 | Cc1c2ccccc2nc2c(F)c(N(C)C)c(F)c(F)c12 | -4.14 | –
24 | O=C(N/N=C/c1ccccc1Cl)c1[nH]c2ccc(Br)cc2c1-c1ccccc1 | -8.23 | –
25 | COc1ccccc1N1C(C)=CC(=C(C#N)c2nc3ccccc3s2)C=C1C | 28.4 | –
26 | CCCCCOc1ccc(/C=c2\sc3nc(=O)c(-c4ccccc4)nn3c2=O)cc1OC | -7.79 | –
27 | CC(=O)c1cccc(-n2nnnc2SCC(=O)Nc2cc(C)on2)c1 | 2.31 | –
28 | O=C1NC(=S)/C(=C\c2ccc(-c3ccccc3Cl)o2)S1 | 2.19 | –
29 | O=C1c2ccccc2-c2onc3ccc(NCc4ccco4)c1c23 | -15.9 | –
30 | CCN(CC)C(=O)c1sc2nc(-c3cccs3)cc(-c3cccs3)c2c1N | -10.4 | –
31 | C/C(N)=C(/C#N)C(=O)CSc1ncnc2ccccc12 | -2.93 | –
32 | Cn1cccc1/C=C1\SC(=S)N(NC(=O)c2ccccc2Cl)C1=O | -15.6 | –
33 | CCOc1ccc(NC(=O)N(C2CCCCC2)C(C)c2ccncc2)cc1 (centres undefined) | -7.55 | –
34 | CCCCCCn1c(=O)[nH]c2nc3cc(N)c(C)cc3nc2c1=O | -3.8 | –
35 | Cc1cccc2cc(/C=C3\N=C(c4ccccc4)OC3=O)c(N3CCOCC3)nc12 | -4.21 | –
36 | COCC1CCN(Cc2c(C(=O)N3CCc4ccccc4C3)nc3ccc(Cl)cn23)C1 (centres undefined) | 85.7 | –
37 | Oc1[nH]c2ccc(Br)cc2c1N=Nc1ccc(F)cc1 | 25.5 | –
38 | COc1ccc(NC(=O)c2cccc(-c3ccc(O)cc3)c2)cn1 | -20.6 | –
39 | Cn1c(=O)c(Nc2ccc(Cl)cc2)c2c3c(cccc31)C(=O)c1ccccc1-2 | -2.75 | –

Reference: PubChem BioAssay AID651599 (National Center for Advancing Translational Sciences (NCATS), 2012)
